Assay results as given in PubChem BioAssay AID624331 (National Center for Advancing Translational Sciences (NCATS), 2012).
Results filed as inconclusive are left out. Entries that show only a call come without a potency. Activity calls are given as the source filed them. Calls follow the shape of the dose curve; as a rule, active = well fitted activation curve with a large enough effect; inconclusive = small, poorly fitted or top-dose-only effect; inactive = no such curve, though single readings can be large or run the other way.

Test: qHTS assay for re-activators of p53 using a Luc reporter: Hit Validation with no p53 Expressed
Conditions: p53-null cells, luciferase reporter counter-screen; series mostly up to 46.1 µM
Method in brief: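 Without p53 expression, cells (1000/well, Opti-MEM + 10% FBS) were exposed 24 h at 37 deg C to compounds in a 1:5 series from 10 mM stock (top 46.1 µM in well). Luminescent signal read 10 min after Amplite addition; actives flag unspecific activation.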
Potency is read from the fitted curve at half-maximal effect.

SMILES | Potency
O=C(/C(=N/N=C/c1ccc(O)c(O)c1)c1ccccc1)c1ccccc1 | inactive
CCc1ccc(C(=O)Nc2nc3ccccc3[nH]2)cc1 | inactive
Cn1c(Cc2cccs2)nnc1SCc1nc2ccccc2[nH]1 | inactive
COc1cccc(/C=N/NC(=O)CCc2n[nH]c(=O)[nH]c2=O)c1O | inactive
CCOc1ccc(N/C=C/C(=O)c2ccccc2)c([N+](=O)[O-])c1 | inactive
O=C(c1cccc(Br)c1)c1coc2ccc(O)cc12 | inactive
O=c1[nH]c(N/N=C/c2ccc(O)cc2)nc2ccccc12 | inactive
CCOC(=S)SCC(=O)Nc1nc(-c2ccc(Br)cc2)cs1 | inactive
CCN(CC)CCN1C(=O)C(=O)/C(=C(/O)c2cnn(-c3ccccc3)c2C)C1c1ccc(C)o1 (stereo unspecified) | inactive
O=C(COc1ccc(Cl)cc1Cl)Nc1ccc(Cl)cn1 | inactive
O=C(NCCCNC1CCCCC1)c1ccc(/C=N/O)nc1 | inactive
Cc1cccc(NC2SC(=O)N(c3ccccc3)C2=O)c1 (stereo unspecified) | inactive
O=C(/C=C/c1cnc2ccccc2n1)NC12CC3CC(CC(C3)C1)C2 | inactive
Cc1ccc(C)n1-c1sc2c(c1C(=O)O)CCCC2 | inactive
O=C(Nc1ccc(Cl)cc1Cl)c1ccc2c(c1)OCCO2 | inactive
COc1ccc(-c2cc(C(F)(F)F)nc(-n3ccnc3C)n2)cc1 | inactive
COc1ccc(/C(O)=C2/C(=O)C(=O)N(CCN3CCOCC3)C2c2ccccn2)cc1 (stereo unspecified) | inactive
Cc1cs/c(=N/C(=S)Nc2ccccc2)n1C | 1300 nM (active)
O=C(CCC1CCCC1)Nc1ccc(Br)cn1 | inactive
Cc1cc(C)cc(OCC(=O)NNC(=O)c2ccccn2)c1 | inactive
CC(C)N1C(=O)CN(C2CCCCCC2)C(=O)C1c1ccccc1F (stereo unspecified) | inactive
